# In PubChem BioAssay:
# The source made the active and inactive calls. The rule behind the calls is not given here.
# Test: inhibition of Brca1/Bard1 split-luciferase complementation, confirmation, counter-screen for Mdm2/MdmX interaction inhibitor project, luminescence, single concentration (AID 504668)
# Details: Brca1/Bard1 bimolecular luciferase complementation counterscreen, at 8 µM, active compounds read high
row,SMILES,inhibition
1,O=C(CCCN1C(=O)/C(=C\c2cccs2)SC1=S)Nc1cccnc1,25.5% (active)
2,CC(=O)N(C(C)=O)c1ncc2c([nH]c3ccccc32)c1C#N,33.1% (active)
3,COc1ccc(-c2cc(C(=O)NNC3=NCCC3)c3c(C)nn(-c4ccccc4)c3n2)cc1,34.3% (active)
4,Cc1ccc(O)c(/C=N/NC(=O)Cc2ccc(Cl)cc2)c1,33.6% (active)
5,FC(F)(F)c1cnc(NNC(=S)Nc2ccc(Cl)cc2)c(Cl)c1,23.3% (active)
6,O=C(N/N=C/c1ccc(O)cc1O)c1ccc(CN2C(=O)c3cccc4cccc2c34)cc1,29.2% (active)
7,O=C(/C=C\c1cn(-c2ccccc2)nc1-c1ccccc1)Nc1nccs1,28.9% (active)
8,CN(C)CCCNC(=O)/C(=C\c1ccc(-c2ccc(Br)cc2)o1)NC(=O)c1ccccc1,29.2% (active)
9,COc1ccc(OC)c2[nH]c(C(=O)N/N=C/c3ccccc3O)cc12,32.5% (active)
10,O=C1[C@H]2[C@@H](c3ccc(F)cc3)N3C(=O)N(c4ccc(Br)cc4)C(=O)[C@@]3(Cc3ccc(Cl)cc3)[C@H]2C(=O)N1C1CCCCC1,27.8% (active)
11,N#C/C(=N/Nc1ccc(OC(F)(F)F)cc1)C(N)=S,35% (active)
12,CC(C)=CCc1c2c(c(O)c3c(=O)c4c(oc13)-c1cc(O)c(O)cc1OC4C=C(C)C)C=CC(C)(C)O2 (stereo not given),34.4% (active)
13,CCS(=O)(=O)c1ccc(N=Nc2ccc(O)c3ncccc23)c(OC)c1,31.8% (active)
14,Cc1cc(C(=O)NC2CCCc3c2cnn3-c2cccc(C)c2C)no1 (stereo not given),23.6% (active)
15,COc1cc(OC)cc(C(=O)Oc2c(CN3CCOCC3)cc(Cl)c3cccnc23)c1,33.8% (active)
16,CCCCC(=O)NC(c1cccs1)c1cc(Cl)c2cccnc2c1O (stereo not given),28.5% (active)
17,CC(=O)NC(c1cccc([N+](=O)[O-])c1)c1ccc2cccnc2c1O (stereo not given),23.7% (active)
18,CCOc1cc(/C=N/N=C(\N)c2nonc2N)cc(Br)c1OCc1cccc2ccccc12,33.4% (active)
19,COc1ccc([C@@H]2[C@@H]3C(=O)N(C(C)(C)C)C(=O)[C@@H]3[C@]3(CC(C)C)C(=O)N(c4ccc(C(F)(F)F)cc4)C(=O)N23)cc1,35% (active)
20,O=C(N/N=C/c1cc(Br)cc(Br)c1O)c1cccc(N2CCCC2=O)c1,26.3% (active)

row,SMILES,inhibition
1,CCOc1cccc2sc(NC(=O)CCS(=O)(=O)c3ccccc3)nc12,35.4% (active)
2,Cc1ccc(-n2nc(C)c(NC(=O)CCl)c2C)cc1C,34% (active)
3,CCOC(=O)Cn1c(-c2nonc2NC(=O)c2ccccc2F)nc2ccccc21,34.7% (active)
4,COc1ccc(Nc2ccnc3ccccc23)cc1,33.7% (active)
5,O=C1c2ccccc2NC(c2ccc(Cl)cc2Cl)N1O (stereo not given),30.7% (active)
6,CC(C)(C)c1cc(Cl)c(O)c(NC(=S)NC(=O)c2cccnc2)c1,35.2% (active)
7,CCC(=O)Nc1cccc(C(=O)/C=C/c2ccccc2)c1,34.4% (active)
8,CC(C)(C)c1ccc(-c2nnc3sc(-c4ccccn4)nn23)cc1,30.2% (active)
9,Cc1sc2ncnc(N3CCC(C(=O)N(C)CC(=O)Nc4ccc(Cl)c(C(F)(F)F)c4)CC3)c2c1C,29% (active)
10,COc1ccc(/C=c2/sc3n(c2=O)C(c2ccccc2OC)C2=C(N=3)c3ccccc3CC2)cc1O (stereo not given),29.6% (active)
11,COc1cc(NC(=S)NC(=O)c2ccc(C(C)(C)C)cc2)ccc1NC(=O)c1cccs1,27.7% (active)
12,O=C(NC(Cc1c[nH]c2ccccc12)C(=O)Nc1ccc(F)c([N+](=O)[O-])c1)c1cccs1 (stereo not given),24.8% (active)
13,Cc1ccc(-c2csc(NC3OC(=O)c4ccccc43)n2)cc1 (stereo not given),23.7% (active)
14,CCOC(=O)C(CC)(CC)C(=O)/C=C/c1cccc(Br)c1,29.2% (active)
15,CC(C)c1ccc(/C=C2\SC(=S)N(CCC(=O)N3CCCCC3CCO)C2=O)cc1 (stereo not given),29.9% (active)
16,Cc1nn2c(NCc3ccccn3)cc(C(C)C)nc2c1-c1ccccc1,28.7% (active)
17,Cc1ccc(/C=C2\SC(=S)N(CCCC(=O)N3CCOCC3)C2=O)cc1,30.5% (active)
18,CCSc1nsc(NC(=O)Nc2cccc(F)c2)n1,26.2% (active)
19,CCn1c(-c2ccc(C)cc2)nn(CC(=O)NCCc2ccccc2)c1=S,31.4% (active)
20,Nc1cccc2nc3ccccc3cc12,32.2% (active)
